Experimental data taken from PubChem BioAssay.
Activity calls are given as the source filed them. The rule behind the calls is not given here.

Experiment: inhibition of 3D7 malaria parasite growth – strain 3D7 (AID 2306);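 note: 0% = DMSO wells and 100% = chloroquine plus artemisinin control wells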
Settings: P. falciparum 3D7 erythrocytic growth, LDH absorbance, 72 h; at 2 µM; stronger effect = higher value

Growth inhibition, active:
O=C(/C=C/c1ccc(Cl)c(Cl)c1)N1CCC(CCCN2CCC(c3c[nH]c4ccc(O)cc34)CC2)CC1 102%
C=CCOC(=O)N1CCC(CNCc2cccc(-c3ccc(-c4nc5c(C)cccc5[nH]4)cc3)c2)C1 (centres undefined) 103%
CO/C(=C\C=C\c1cc2cc(Cl)c(Cl)cc2[nH]1)C(=O)NC1C[C@H]2CCC[C@@H](C1)N2C (some centres undefined) 93%
Nc1ncc(-c2ccccc2)cc1-c1nc2cc(Cl)c(F)cc2[nH]1 101%
Cc1cccc2[nH]c(-c3ccc(-c4ccc(CN5CC(C)OC(C)C5)cc4)cc3)nc12 (centres undefined) 97%
CCCCCc1cnc2nc(N)nc(N)c2c1 82%
Nc1cccc(CNCc2cccc(-c3ccc(-c4nc5ccccc5[nH]4)cc3)c2)c1 101%
CCCC(CCC)n1ccc2c3c(N)nc(N)nc3ccc21 98%
COc1cccc(OC)c1C(=O)N1CCC2(CC1)C(=O)N(CC(=O)NC1CCCCC1)CN2c1ccccc1 92%
Cc1cc(N[C@@H](Cc2ccccc2)C(=O)NCc2cccs2)nc(NCCc2ccccn2)n1 93%
OCC1CCN(Cc2ccc(-c3ccc(-c4nc5ccccc5[nH]4)cc3)cc2)CC1 100%
COc1cc(C(=O)N2COCC(CCCN3CCC(N4CCCC4)CC3)(c3ccc(Cl)c(Cl)c3)C2)cc(OC)c1OC (centres undefined) 95%
COc1ccc2c(CCNc3nc(SC)ncc3C(=O)NCCc3ccc(F)cc3)c[nH]c2c1 91%
CCn1c(C2CCN(CCC3CCN(C(=O)/C=C/c4ccc(Cl)c(Cl)c4)CC3)CC2)nc2ccccc21 86%
CCN(CC)CCN(Cc1ccc(-c2ccc(C(F)(F)F)cc2)cc1)C(=O)Cn1c(/C=C/c2ccco2)nc(=O)c2ccccc21 94%
CC(=O)Nc1ccc(CN2CCCN(c3cc(NC(=O)c4cccc(C)c4)ccn3)CC2)cc1 92%
O=C(NC1CC1)c1ccc(N2CCCC(COc3ccc4c(c3)CCCC4)C2)nc1 (centres undefined) 85%
CC(C)(C)c1ccccc1OCCCON1C(N)=NC(N)=NC1(C)C 95%
O=C(Nc1ccccc1)Nc1cccc(-c2cccc(-c3nc4ccc(F)cc4[nH]3)c2)c1 99%
CC(C)c1ccc(NC(=O)c2ccc(C(=O)NC3CCN(Cc4ccsc4)C3)cc2)cc1 (centres undefined) 82%
O=C(Nc1ccc(C(F)(F)F)cc1)NC1CCN(c2ccnc3ccccc23)C1 (centres undefined) 102%
C=CCOc1ccc(CNC2CCN(Cc3ccccc3)CC2)cc1Br 92%
COc1cccc(CN2CCCN(Cc3cccc(NC(=O)c4ccc(Cl)c(Cl)c4)c3)CC2)c1 89%
Cc1cc2ccc(/C=C/C(=O)NC3CCC(CCN4CCc5ccc(C#N)cc5CC4)CC3)cc2[nH]1 (centres undefined) 84%
CCC1N=C(N)N=C(N)N1OCCCOc1c(Cl)cc(Cl)cc1Cl (centres undefined) 95%
NC(N)=NN=Cc1ccc2c(c1)Cc1ccccc1-2 100%
Cc1ccc(S(=O)(=O)N(CCCNCc2cccc(O)c2)c2ccccc2)cc1 95%
COc1cc(F)c2ncc(C#N)c(CCN3CCC(NCc4ccc5c(c4)OCCO5)CC3)c2c1 97%
Nc1nc(N)c2c(Cl)c(N(Cc3ccccc3)Cc3ccccc3)ccc2n1 96%
CCCN(CC1CC1)c1nc(C)nc2c(-c3ccccc3)cc(C)cc12 96%
COc1ccc(-c2nc3c(N)nc(N)nc3nc2C(C)C)cc1 96%
O=C(/C=C/c1ccc(C(F)(F)F)cc1)NCCCCCN1CCN(C(=O)Nc2ccc(Cl)cc2)CC1 88%
Oc1ccc(Nc2nc(N3CCCC3)c3ccccc3n2)cc1 102%
CCc1sc(CN(CCCNc2cc(=O)c3ccccc3[nH]2)Cc2sc(CC)c(Br)c2-c2ccsc2)c(-c2ccsc2)c1Br 99%
COc1ccc(C(=O)N[C@@H](CC(C)C)C(=O)NC2CC[C@@H](C)N(C(=O)Nc3ccc(Cl)cc3)CC2=O)cc1OCCN1CCOCC1 (some centres undefined) 96%
C[C@@H]1CN(c2ccnc3ccc(Sc4ccc(Oc5ccccc5)cc4)cc23)C[C@H](C)N1 100%
O=C(Nc1ccc2c(c1)CCNCC2)Nc1ccc2ccccc2c1 84%
O=C1CC(C(=O)Nc2cccc(-c3cccc(-c4nc5ccccc5[nH]4)c3)c2)c2ccccc2N1 (centres undefined) 84%
CC(=O)c1cccc2[nH]c(C(=O)NC3CCC(CCN4CCc5ccc(C#N)cc5C4)CC3)cc12 (centres undefined) 96%
